# ChEMBL document CHEMBL3988442, “University of Dundee, Small-Polar-MMV Screening Library” (2021)
# Screen size: about 69,000 compounds; about 950 (1.4%) showed an effect of 50% or more. The sample holds strong results, similar compounds and a random draw of the others, so the mix is not that of the screen.
# System: Mycobacterium tuberculosis
# Test: Cornell M. t heat shock assay; further: in the data most compounds retested in dose-response had high values
# Type: functional, organism-based
# Parameters: dose or concentration left out as unconfirmed
row,Structure (SMILES),Percent Effect
1,Cc1nc(C)c(C(C)NCc2cnc(N3CCOCC3)nc2)s1.Cl (stereo not given),-16.16%
2,O=C(O)C(F)(F)F.O=C(O)C(F)(F)F.c1cncc(CN2CCc3ncnc(C4CCOC4)c3CC2)c1 (stereo not given),-9.628%
3,Cc1cs/c(=N\C(=O)c2c3c(nc4onc(C)c24)CCC3)[nH]1,-0.1888%
4,O=C(Nc1ccccc1)[C@H]1C[C@@H]2CN(S(=O)(=O)C3CC3)C[C@H]1O2,2.732%
5,Cc1ccc(CN(C)C(=O)c2n[nH]c(N)c2-c2ccccc2)o1,-6.81%
6,O=C(c1ccco1)N1C(CO)[C@]2(O)CC[C@H]1CC2 (stereo not given in full),34.52%
7,O=S(=O)(NCCNc1ccc(-n2cccc2)nn1)c1ccccc1,100.9%
8,O=C(Nc1ccccc1)c1ccc2c(c1)C1(CCCCC1)CN2.O=C(O)C(F)(F)F,67.01%
9,CN(C)CCN1C(=O)C2(CCN(CC3CC3)CC2)c2ccccc21.O=C(O)C(F)(F)F.O=C(O)C(F)(F)F,2.693%
10,O=C(O)C(F)(F)F.O=C(c1ccoc1)N1CC[C@@H]2O[C@@H](COCCN3CCCC3)CC[C@@H]21,-1.941%
11,CC(Cn1cccn1)NCc1csc(COc2ccccc2)n1 (stereo not given),96.83%
12,CC(C)CN1CCC(N2CCC(C(=O)N(C)C)CC2)CC1.O=C(O)C(F)(F)F.O=C(O)C(F)(F)F,9.102%
13,O=C(C[C@@H]1COC[C@H]2CN(C(=O)c3cccnc3)C[C@@H]12)N1CCOCC1.O=C(O)C(F)(F)F,-5.703%
14,N#Cc1cccc(CN2Cc3nccn3CC(COCC3CC3)C2)c1.O=C(O)C(F)(F)F (stereo not given),-23.01%
15,CC(=O)N1CCC2(CCCN2Cc2cnn(C)c2)CC1.O=C(O)C(F)(F)F,-13.44%
16,Cc1ccc2nc(C3CCCN3Cc3csc(C)n3)[nH]c2c1 (stereo not given),87.71%
17,Cc1cc(C)n(-c2cncc(NCCNC(=O)C(C)C)n2)n1,-20.98%
18,CC(=O)c1c(C)nn(CC(=O)Nc2ccc(Br)cc2)c1C,105.9%
19,O=C(NCCNc1ncccn1)C1CCN(C(=O)NC2CC2)CC1,12.93%
20,Cc1ccc(CN2CCn3c(COc4cccnc4)cnc3C2C)o1.O=C(O)C(F)(F)F.O=C(O)C(F)(F)F (stereo not given),17.82%

row,Structure (SMILES),Percent Effect
1,Cc1cnnn1Cc1ncn2c1CN(Cc1cccs1)CCC2.O=C(O)C(F)(F)F,1.772%
2,CCCc1cncnc1N1CCC(NCc2cc3ccccc3[nH]2)CC1,103.5%
3,COc1cc(Cl)cc(CN2CCCC(N3CCOCC3)C2)c1OC (stereo not given),2.91%
4,CNC(=O)CC1CCN(Cc2nc(-c3ccc(SC)cc3)oc2C)CC1,1.977%
5,COc1ncccc1C(=O)N1CC[C@]2(C[C@@H](Oc3cccnc3)CO2)C1.O=C(O)C(F)(F)F.O=C(O)C(F)(F)F,-28%
6,CC1(C)Cc2cc(-c3cncn3CCNC3CCS(=O)(=O)C3)ccc2O1.Cl (stereo not given),8.949%
7,O=C(O)C(F)(F)F.O=C(c1ccc2ccccc2n1)N1CCC2(CCN2c2ncccn2)C1 (stereo not given),-9.605%
8,O=C(O)C(F)(F)F.O=C([C@H]1C[C@H]2OCC[C@H]2N(CCc2ccccc2)C1)N1CCCO1,-5.073%
9,CCCc1cc(=O)n(CC(=O)NCCOC)c(-n2nc(C)cc2C)n1,103.9%
10,CCN1CCC2(CCC(=O)N2Cc2cccc(C)n2)CC1.O=C(O)C(F)(F)F.O=C(O)C(F)(F)F,-30.9%
11,COc1ccccc1N1CCC(NCc2c(C)noc2C)C1 (stereo not given),-23.49%
12,CC(C)n1cnc2ccc(NC(=O)CCCn3cccn3)cc2c1=O,-15.69%
13,CCc1nc(C)c(CN2CCOC(Cc3cccc4ccccc34)C2)[nH]1 (stereo not given),8.588%
14,O=C(O)C(F)(F)F.c1ccc(N2CCOC3(CCCN(c4ncccn4)C3)C2)nc1 (stereo not given),36.25%
15,O=C(O)C(F)(F)F.O=S(=O)(C1CC1)N1CCO[C@@H]2CC(COCc3cccnc3)C[C@H]21 (stereo not given in full),22.38%
16,Cc1ccc(C(=O)N2CCC3(CCN(C(=O)c4cccnc4)C3)CC2)o1.O=C(O)C(F)(F)F,1.785%
17,Cc1ccc(N2CC[C@H]3O[C@H](C(=O)N4CCCCO4)CC[C@H]32)nn1.O=C(O)C(F)(F)F,36.81%
18,COc1cccc([C@H]2CN(C(C)=O)[C@@H]3CCN(Cc4ccsc4)C[C@H]23)c1.Cl,-8.302%
19,CC(C)C1Nc2ccccc2C(=O)N1CC(=O)Nc1nc2c(s1)CCC2 (stereo not given),-0.3209%
20,O=C(NCCOCCO)c1cccnc1Oc1ccc(Cl)cc1,43.92%

row,Structure (SMILES),Percent Effect
1,Cn1cc(CN2CCCC(O)C2)c(-c2ccccc2F)n1 (stereo not given),14.46%
2,CNC(=O)NC(=O)CCN1CCN(c2nccs2)CC1,23.87%
3,Cl.O[C@@H]1CN(Cc2ccc(F)c(F)c2)CC[C@H]1NCc1ccccn1,-13.15%
4,CN1CCN(C(=O)c2nnc3ccc(Cl)cc3n2)CC1,68.14%
5,COc1coc(CN2CCCC(CCc3ccc(F)cc3)C2)cc1=O (stereo not given),-2.405%
6,CC(C)(CO)CNC(=O)c1cc(-c2cc[nH]n2)n2ccccc12.O=C(O)C(F)(F)F,10.76%
7,CC(c1cccs1)N(C)Cc1cnc(-c2ccccn2)nc1 (stereo not given),106.1%
8,COc1ccc(CCNC(=O)Nc2cc(C)nn2C)cc1,8.379%
9,CC(CCSc1ccccc1)N1CCN(C(=O)c2ccccc2O)CC1 (stereo not given),35.88%
10,CN(Cc1cccnc1)[C@@H]1CN(C(=O)CC2CC2)[C@@H]2CCCO[C@H]12.O=C(O)C(F)(F)F.O=C(O)C(F)(F)F,-21.3%
11,O=C(Nc1ccc(N2CCCC2)nc1)N1CCc2sccc2C1,0.2913%
12,CC/N=c1\nc(NCC)nc2n1C(O)(Nc1cccc(C)c1C)CS2 (stereo not given),59.58%
13,Cc1cc(C)n(-c2nc(NCCCO)c3c4c(sc3n2)CCCC4)n1,101.1%
14,COCCN1C[C@@H]2CCCO[C@@H]2[C@H](N(C)Cc2ccco2)C1.O=C(O)C(F)(F)F.O=C(O)C(F)(F)F,1.752%
15,Cl.N#Cc1cccnc1OC1CCNCC1,-9.035%
16,COc1ccc(CN2CCc3c(nc(-c4ccccn4)[nH]c3=O)C2)cc1,89.16%
17,CN(C)C(=O)CN1C(=O)CCC12CCN(Cc1ccsc1)CC2.O=C(O)C(F)(F)F,-0.1041%
18,O=C(O)C(F)(F)F.O=C(O)C(F)(F)F.O=C(c1ccc(F)cc1)N1CCN2C[C@H](OCc3ccccn3)C[C@H]2C1,3.711%
19,Cc1cc(N[C@@H](CO)c2ccccc2)n2nc(C)c(C)c2n1,11.1%
20,Cc1nnc2n1CCN(Cc1ncc(-c3ccc(F)cc3)o1)C2,77.14%
